Shown are actives, neighbours in structure and some others; about 8.8% of the full set was active somewhere.
HT1080 IDH1KD tx = kills HT-1080 cells with IDH1 knockdown. HT-1080 IDH1 knockdown viability, ATP luminescence, 48 h. Potency, µM (titrated, usually from 46.1 µM), actives largely listed as cytotoxic. 2% of 360,000 active. AID 686971
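Assay cells: HT-1080 with IDH1 knockdown, 750 per well, RPMI/5% FBS. Exposure: 48 h at 37 °C following 2 h pre-incubation. Read: CellTiter-Glo luminescence; fitted concentration-response, curve class assigned.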
KB-V1 MDR tox = kills drug-selected multidrug resistant KB-V1 cells; KB-V1 MDR cells viability, CellTiter-Glo, 72 h; Potency, µM (titrated, usually from 46.1 µM), most hits filed as cytotoxic; 3.4% of 400,000 active; AID 1347076; further: nearly all actives have a fitted effect of over 60% in size
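Following 72 h at 37 degrees C with compound, KB-V1 cell viability was read by CellTiter-Glo luminescence, medium being phenol-red-free DMEM plus 10% FBS; concentration-response parameters came from normalized, curve-fitted qHTS data.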
IL1B secr inh = inflammasome signaling inhibition, IL-1 beta readout; THP-1 LPS/ATP IL-1B secretion, AlphaLISA, 16 h; active compounds read low; activity change, % at 57.5 µM; 4.7% of 360,000 active; AID 743279; in the data active means activity change below about -50%; inconclusive means mostly about -30% to -49%
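Secreted IL-1B measured by AlphaLISA bead assay after 16 h compound exposure of THP-1 cells; compounds (final up to 57.5 uM) added 1 h before LPS (250 ng/mL) and ATP (1.25 mM) stimulation; lower signal means less secretion.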
HT1080-NT tox = kills 2HG-producing HT-1080-NT fibrosarcoma cells; HT-1080-NT fibrosarcoma viability, CellTiter-Glo ATP luminescence, 48 h; Potency, µM (titrated, usually from 46.1 µM), usual class: cytotoxic; 1.6% of 360,000 active; AID 686970;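 further: NT is the 2HG producing partner of a matched IDH1 knockdown line; nearly all actives have a fitted effect of over 55% in size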
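Viability by CellTiter-Glo luminescence after 48 h compound exposure at 37C of HT-1080-NT cells (750/well, RPMI, 5% FBS). % activity scaled between DMSO wells and medium-only wells, then curve-fitted and categorized by curve class.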
KB-3-1 tox = kills parental KB-3-1 adenocarcinoma cells; KB-3-1 viability, CellTiter-Glo ATP luminescence, 72 h; Potency, µM (series often up to 46.1 µM), usual class: cytotoxic; 1.4% of 400,000 active; AID 1347075; further: nearly all actives have a fitted effect of over 60% in size
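Here the drug-naive KB-3-1 line serves as comparator for MDR sub-line selectivity; cells received compound titrations, 72 h at 37 °C, then CellTiter-Glo readout.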
A number is an active result; n = inactive; u = inconclusive; x = not tested or not shown; [ ] = another dose, or the depositor's remark. Unless noted, the call rests on the fitted dose curve; in most records, active means well fitted curve in the direction sought with a large enough effect; inconclusive means small, poorly fitted or top-dose-only effect, or another doubt; inactive means no such curve, though single readings can be large; an effect the other way counts as inactive or inconclusive.

SMILES | HT1080 IDH1KD tx | KB-V1 MDR tox | IL1B secr inh | HT1080-NT tox | KB-3-1 tox
CCc1nc2ccc(C(=O)NCCCN3CCCC3=O)cn2c1N(CC)C(=O)NCCc1ccccc1 | n | n | n | n | n
N#Cc1ccc(NC(=O)Cn2c3[n+](c4ccc(C(F)(F)F)cc42)CCCCC3)cc1 | n | n | n | n | n
COc1ccc(-c2c(-c3ccsc3)oc3ccc(N4CCOCC4)cc23)cc1 | n | n | n | n | n
CCCNC(=O)Nc1ccc2c(c1)N(C)C(=O)c1ccccc1S2 | n | 21µM | n | n | u
CCc1nnc(NC(=O)CN2CCN(c3nc(-c4ccccc4)cs3)CC2)s1 | u | 20.6µM | n | u | n
CSc1ccc(NC(=O)C2(C)CCN2C(=O)c2sccc2C)cc1 (configuration not stated) | n | n | -71 | n | n
COc1ccc(N2CCN(C(=O)c3cc(-c4ccc(C)c(F)c4)on3)CC2)cc1 | x | n | x | x | n
COc1ccc(CC(N)c2csc(Nc3ncccn3)n2)cc1 (configuration not stated) | u | n | n | n | n
CCOc1ccc(NC(=O)CN(C)C(=O)c2ccccc2OCCOc2ccccc2)cc1OCC | n | 2.3µM | n | n | n
CC(=O)Oc1cccc(N2C(=O)c3cccc4c([N+](=O)[O-])ccc(c34)C2=O)c1 | n | n | -94.6 | n | n
CCC1(c2ccc(F)cc2)NC(=O)N(CC(=O)Nc2cc(S(=O)(=O)N(C)C)ccc2Cl)C1=O (configuration not stated) | n | n | n | n | n
Cc1ccccc1NS(=O)(=O)c1nnc(NC(=O)c2ccco2)s1 | x | n | x | x | n
CC(=O)O[C@H]1C(=O)[C@]2(C)[C@H]([C@H](OC(=O)c3ccccc3)[C@]3(O)C[C@H](OC(=O)[C@H](O)[C@@H](NC(=O)c4ccccc4)c4ccccc4)C(C)=C1C3(C)C)[C@]1(OC(C)=O)CO[C@@H]1C[C@@H]2O | 0.015µM | 18µM | n | u | 0.16µM
Cc1cccc(CS(=O)(=O)c2ncc(Cl)c(C(=O)Nc3c(C)cccc3C)n2)c1 | 15µM | u | -66 | u | u
O=C(CSc1nc2nn(-c3ccccc3)c(=O)c-2c2n1CCCCC2)Nc1ccc(F)c(F)c1 | n | n | n | n | n
C=C1CCC[C@]2(C)C[C@H]3OC(=O)C(CNCC(C)C)[C@H]3CC12 (some centres not stated) | u | n | -69.1 | u | n
O=C(NCCCCNC(=O)c1ccc(Cl)s1)c1ccc(Cl)s1 | n | n | n | n | n
O=C(Cc1ccccc1)Nc1cc([N+](=O)[O-])ccc1N1CCOCC1 | n | u | n | n | n
COc1cccc(N2CCN(C(=O)C3CCC(CNS(=O)(=O)c4ccc(Br)s4)CC3)CC2)c1 (configuration not stated) | x | u | x | x | n
O=C(NCc1cccs1)c1ccc2c(c1)N(Cc1ccccc1Cl)C(=O)c1ccccc1S2 | x | n | x | x | n
COc1cc(C(=O)Nc2ccc(Cl)c(C(F)(F)F)c2)cc(OC)c1OC | n | u | -84 | u | n
COc1cc(OC)c(C(=O)OCC(=O)NCCc2ccccc2)cc1OC | n | n | n | n | n
COc1cccc(CC(=O)Nc2c(C(=O)N3CCN(c4ccccc4F)CC3)oc3ccccc23)c1 | x | u | x | x | 16µM
O=S(=O)(/N=C(/Nc1ccccc1)c1ccccc1O)c1ccccc1 | n | n | n | n | n
CC(C)(C)c1ccc(-c2cn(-c3ccc(Br)cc3)c3[n+]2CCCS3)cc1 | 8.2µM | n | -99 | 23µM | u
SMILES | HT1080 IDH1KD tx | KB-V1 MDR tox | IL1B secr inh | HT1080-NT tox | KB-3-1 tox
O=C(Nc1cc(C(F)(F)F)ccc1N1CCCC1)C1CCCO1 (configuration not stated) | n | n | n | n | n
COc1ccc(N2CC(C(=O)Nc3cc(C(F)(F)F)ccc3N3CCCC3)CC2=O)c(OC)c1 (configuration not stated) | 20.6µM | u | n | 20.6µM | u
CCCCNC(=S)N(CCN(C)C)Cc1cc2cc3c(cc2[nH]c1=O)OCCO3 | n | n | -51.2 | n | n
CCOC(=O)C1CCN(Cc2cc(C(C)C)c(O)c(C(C)C)c2)CC1 | n | u | n | n | n
COCOCCn1cc(CN2CCS(=O)(=O)N(Cc3ccc(-c4ccc(C)cc4)cc3)C(C)C2=O)nn1 (configuration not stated) | n | n | n | n | n
COc1c(C)cc(Br)cc1C(=O)Nc1ccc(Cc2ccncc2)cc1 | u | n | -79 | u | n
COc1ccc(N2C(=O)c3ccccc3NC2c2ccc(NC(C)=O)cc2)c(OC)c1 (configuration not stated) | n | n | n | n | n
CCc1ccc2oc(-c3ccc(NC(=O)c4cc(OC)c(OC)c(OC)c4)cc3)nc2c1 | x | n | x | x | n
COc1ccc2nc3n(c(=O)c2c1)-c1cc2ccccc2cc1C(=O)NC3Cc1ccccc1 (configuration not stated) | n | u | n | n | 12µM
CCc1ccc(OCCNc2cc(N3CCNC(C)C3)ccc2[N+](=O)[O-])cc1 (configuration not stated) | u | n | -67 | u | u
COc1ccccc1NC(=O)c1ccc(CSc2ccccc2)o1 | n | u | n | n | n
O=C(CN(Cc1ccc(Br)cc1)S(=O)(=O)c1ccccc1)NCc1cccnc1 | n | x | n | n | x
O=C(Nc1ccc(OCc2ccccc2)cc1)c1cccs1 | n | n | n | n | n
N/C(=N\N=C/c1ccc(Br)cc1)N/N=C\c1ccc(Br)cc1 | u | u | -64 | u | n
Cc1ccc(NNC(=S)Nc2ccc(C(C)C)cc2)c(C)c1 | n | n | -108.5 | n | n
CCOc1ccc(CCNC(=O)CS(=O)(=O)Cc2nc(-c3ccc(OC)cc3)oc2C)cc1 | n | n | n | n | n
O=C(NC1CCCCCC1)C1CCC(=O)N(Cc2ccccc2F)C1 (configuration not stated) | n | n | n | n | n
CCCCOP(=O)(OCCCC)C(Nc1ccccc1)c1ccc2c(c1)OCO2 (configuration not stated) | n | 7.3µM | n | n | u
N#Cc1cc2c(nc1SCC(=O)NCc1ccc3c(c1)OCO3)CCCCC2 | n | 13µM | n | n | n
CC(Cc1n[nH]c(=S)n1N)c1ccccc1 (configuration not stated) | n | n | n | n | n
O=c1oc2cc(OCCO)ccc2c2c1CCCC2 | n | n | n | n | n
C/C(=N\NC(=O)CSCc1ccc([N+](=O)[O-])cc1)c1ccccc1 | n | u | u | n | n
CCOC(=O)c1cnc(-n2cc(C)cn2)nc1Nc1ccccc1OCC | n | 1.16µM | n | n | u
